According to PubChem BioAssay AID602233 (National Center for Advancing Translational Sciences (NCATS), 2012):
Out of some 380,000 compounds screened, about 170 (0.045%) were called active. The list comes from a sample in which actives are over-represented; it also holds similar structures and randomly drawn compounds. Values without a mark were called inactive. The call rests on the fitted dose curve; in most records, active means well fitted inhibition curve with a large enough effect; inconclusive means small, poorly fitted or top-dose-only effect; inactive means no such curve, though single readings can be large or run the other way.

target: Phosphoglycerate kinase, glycosomal (Trypanosoma brucei brucei) (UniProt P07378); experiment: qHTS Assay to Find Inhibitors of Phosphoglycerate Kinase; conditions: PGK/GAPDH coupled, Kinase-Glo luminescence, 60 min; series mostly up to 57.5 µM; activity change, negative = inhibition: at the top concentration; further: nearly all actives have a fitted effect of over 60% in size
Sequence (P07378 whole entry, looked up): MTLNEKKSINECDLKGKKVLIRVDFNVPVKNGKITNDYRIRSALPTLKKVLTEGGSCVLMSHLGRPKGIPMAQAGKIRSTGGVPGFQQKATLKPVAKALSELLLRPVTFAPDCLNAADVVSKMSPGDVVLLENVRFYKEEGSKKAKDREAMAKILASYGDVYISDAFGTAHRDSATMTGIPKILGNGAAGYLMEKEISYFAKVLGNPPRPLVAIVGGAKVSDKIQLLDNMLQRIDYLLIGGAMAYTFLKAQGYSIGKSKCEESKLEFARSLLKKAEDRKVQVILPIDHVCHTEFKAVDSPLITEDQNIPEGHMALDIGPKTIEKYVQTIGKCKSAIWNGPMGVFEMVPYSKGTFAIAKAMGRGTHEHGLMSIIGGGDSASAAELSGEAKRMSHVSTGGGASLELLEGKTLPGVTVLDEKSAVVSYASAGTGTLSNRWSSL
How it was run: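 Luminescent ATP detection (Kinase-Glo Plus) follows a 60-minute room-temperature incubation, with wells lacking PGK as controls. Buffer: 100 mM TEA (pH 7.6), 5 mM MgCl2, 0.01% Tween-20. Coupling enzyme GAPDH (100 nM final) supplies unstable 1,3-BPG in-well.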
On the % scale 0 is the no-effect control and ±100 the full control effect; potency means the concentration at half of the fitted maximal effect.

Row | Compound | activity change, negative = inhibition [%] | Potency | outcome
1 | CCc1nnc2c3ccccc3nc(N3CCN(c4ccc(C)cc4C)CC3)n12 | – | – | inactive
2 | O=C(Cn1cc(SCc2cccc(Cl)c2)c2ccccc21)N1CCCCC1 | 8.44 | – | –
3 | Cc1cc(C)c(NC(=O)c2cc3sc(Cl)cc3n2C)c(C)c1 | 5.73 | – | –
4 | Fc1ccc(-c2nn(-c3ccccc3Cl)c3c2cnc2ccccc23)cc1 | -9.02 | – | –
5 | CCOC(=O)C1CCCN(S(=O)(=O)c2cc(-c3cc(C)no3)ccc2OC)C1 (stereo not given) | -9.52 | – | –
6 | COc1ccc(C(=O)N2CCC(c3nc4ccccc4o3)CC2)cc1 | 3.31 | – | –
7 | COc1ccc(CCNS(=O)(=O)c2cc(-c3cc(C)no3)ccc2C)cc1OC | 7.73 | – | –
8 | Cc1ccccc1C(=O)Nc1nnc(S(=O)(=O)N(C)c2ccc(Cl)cc2)s1 | – | – | inactive
9 | O=C(CC1N=C2c3ccccc3N=C(SCc3cccc(Cl)c3)N2C1=O)NCc1ccc2c(c1)OCO2 (stereo not given) | 1.41 | – | –
10 | CC(=O)Nc1cc(C(=O)NCc2ccc(F)cc2Cl)ccc1Sc1ccc(Cl)cc1 | – | – | inactive
11 | O=C(c1cnn(-c2ccc(F)cc2)c1-n1cccc1)N1CCN(c2ccc(F)cc2)CC1 | 1.01 | – | –
12 | C=C(C)C(=O)Nc1cccc(C2=NOC3(C2)C[C@H](C(N)=O)N(C(=O)C(c2ccccc2)c2ccccc2)C3)c1 (stereo not given in full) | – | 7.94 µM (active) | –
13 | COc1ccc(-c2cn3c(C)c(C(=O)Nc4cc(C)cc(C)c4)sc3n2)cc1 | – | – | inactive
14 | CCOC(=O)C(Cc1ccccc1)NC(=O)CCc1c(C)nc2c(c(C)nn2-c2ccc(C)c(C)c2)c1C (stereo not given) | -8 | – | –
15 | COc1ccc(Cn2ccc3nc(C)c(C(=O)Nc4ccc(C)c(F)c4)cc3c2=O)cc1 | -7.62 | – | –
16 | O=C(CCn1c(=O)c2ccccc2n(Cc2ccc(Cl)cc2)c1=O)NCc1ccc2c(c1)OCO2 | 2.73 | – | –
17 | CCOc1ccc(CNC(=O)CCc2c(C)nn(-c3ccc(N4CCCCC4)nn3)c2C)cc1 | -4.7 | – | –
18 | NC(=O)[C@H]1CC2(CC(c3cccc(NC(=O)[C@H]4CCC(=O)N4)c3)=NO2)CN1C(=O)c1ccccc1C(=O)c1ccccc1 (stereo not given in full) | – | – | inactive
19 | CCOc1ccccc1NC(=O)c1ccc2c(c1)CCN2S(=O)(=O)c1ccc(C)cc1 | -6.13 | – | –
20 | Cc1cc(Br)ccc1NC(=O)Cn1cnc2sc(C)c(S(=O)(=O)N3CCN(C)CC3)c2c1=O | – | – | inactive
21 | COc1ccc(-c2nc(Cn3c(=O)cc(C)c4c(C)nn(-c5ccccc5)c43)c(C)o2)c(OC)c1 | 9.43 | – | –
22 | O=C(Cn1c(=O)n(Cc2ccccc2)c(=O)c2sc3ccccc3c21)Nc1ccccc1F | -5.67 | – | –
23 | CCN(CC)S(=O)(=O)c1nnc(NC(=O)COc2ccccc2Cl)s1 | -3.74 | – | –
24 | CCCNC(=O)c1ccc2c(c1)ncn2-c1ccc(C)cc1C | -4 | – | –
25 | COc1cccc(NC(=O)CN2C(=O)c3ccccc3Sc3ncccc32)c1 | -0.909 | – | –
